Results: PubChem BioAssay
Active and inactive are the calls of the source. Unless noted, no rule for the calls is given here.

What was measured:
[1] = system: Wnt5a (protein binding on small-molecule microarray); experiment: Wnt5a binders on small-molecule microarray, primary screen, biophysical, 635/667 nm fluorescence (AID 1142); details: 635 nm fluorescence, higher = more signal;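 also: fluorescence read at 667 nm with signal to noise per printed feature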
[2] = cell viability in Huh7 cells, primary screen, cytotoxicity control for HCV replication inhibitor project, CellTiter-Glo luminescence, basal, 48 h (AID 1143); details: Huh7 HCV replicon, higher = more signal, called active from +8 up or from −8 down;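 also: Huh7 hepatoma cells carrying a hepatitis C replication reporter with no stimulus; test concentration not given here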
[3] = P. aeruginosa biofilm formation inhibitors, primary screen, PAO1 strain, BacTiter-Glo luminescence, LB-PBS (AID 1144); details: 12 h, higher = more signal
[4] = CREB reporter modulators without forskolin, primary screen, cell-based, PC12, CRE-LacZ reporter, unstimulated (AID 1145); details: no forskolin, luminescence, 4.5 h, higher = more signal, called active from +8 up or from −8 down
[5] = CREB reporter modulators under forskolin, primary screen, cell-based, PC12, CRE-LacZ reporter, forskolin-stimulated (AID 1146); details: luminescence, 4.5 h, higher = more signal, called active from +8 up or from −8 down;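 also: PC12 cells with 6xCRE LacZ reporter stimulated by forskolin 10 µM; beta-galactosidase reporter signal reflecting CREB driven transcription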
[6] = target: Streptavidin (Streptomyces avidinii) (UniProt P22629); experiment: streptavidin binders on small-molecule microarray, primary screen, artefact control for SMM compound annotation, biophysical, 635/667 nm fluorescence (AID 1147); details: streptavidin binding, higher = more signal;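 also: signal reflects streptavidin binding to arrayed compounds as a control protein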
Chain of Streptavidin (Streptomyces avidinii) (P22629 whole entry, looked up): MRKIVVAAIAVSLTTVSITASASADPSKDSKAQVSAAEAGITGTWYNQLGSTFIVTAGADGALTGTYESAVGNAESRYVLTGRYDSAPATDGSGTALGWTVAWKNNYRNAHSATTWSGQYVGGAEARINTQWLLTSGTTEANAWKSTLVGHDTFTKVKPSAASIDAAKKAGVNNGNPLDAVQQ

[7] = small-molecule binders of probe aInhba, primary screen, biochemical, small-molecule microarray, 635/667 nm fluorescence (AID 1148); details: higher = more signal;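 also: score merges 667nm spot fluorescence with signal-to-noise for antibody binding to printed compounds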
Torsin-1A (Homo sapiens) [8] = target: Torsin-1A (Homo sapiens) (UniProt O14656); experiment: torsin A binders from cell lysate, primary screen, small-molecule microarray, wild-type, 635/667 nm (AID 1149); details: COS7 hTOR1A-WT lysate, 635 nm fluorescence, higher = more signal
Chain of Torsin-1A (Homo sapiens) (O14656 whole entry, looked up): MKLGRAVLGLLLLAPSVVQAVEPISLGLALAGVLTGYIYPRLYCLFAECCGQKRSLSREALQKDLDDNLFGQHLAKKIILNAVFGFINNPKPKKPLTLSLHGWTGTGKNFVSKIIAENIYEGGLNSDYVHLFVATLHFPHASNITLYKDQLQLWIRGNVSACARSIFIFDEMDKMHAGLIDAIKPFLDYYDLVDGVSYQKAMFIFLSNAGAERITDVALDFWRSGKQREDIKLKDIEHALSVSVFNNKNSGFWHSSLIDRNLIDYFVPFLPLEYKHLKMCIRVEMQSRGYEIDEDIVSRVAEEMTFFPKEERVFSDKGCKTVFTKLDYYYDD

Torsin-1A (Homo sapiens) [9] = target: Torsin-1A (Homo sapiens) (UniProt O14656); experiment: small-molecule binders of mutant TOR1A in lysate, primary screen, cell lysate, small-molecule microarray, COS7 lysate, 635/667 nm fluorescence (AID 1150); details: COS7 hTOR1A mutant lysate, 635 nm fluorescence, higher = more signal;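 also: score pools 667 nm emission and signal to noise measuring lysate protein binding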
[10] = system: Sonic hedgehog protein (Shh); experiment: small-molecule binders of Shh protein, primary screen, biochemical, small-molecule microarray, 635/667 nm fluorescence (AID 1151); details: small-molecule microarray binding, 635 nm fluorescence; higher = more signal;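 also: Shh protein binding to compounds spotted on small-molecule microarray slides; score combines spot fluorescence intensity with signal-to-noise across triplicate slides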
[11] = E. coli DRC41 culture turbidity changes, primary screen, E. coli filamentation inducer project, strain DRC41, OD650, 48 h (AID 1152);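 also: E. coli MC1000 strain DRC41 lacking acrAB efflux pump and sulA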; details: E. coli DRC41 (acrAB sulA), higher = more signal, called active from +8 up or from −8 down
[12] = small-molecule binders of probe aLefty1, primary screen, biochemical, small-molecule microarray, 635/667 nm fluorescence (AID 1153); details: higher = more signal;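 also: score merges spot fluorescence with signal-to-noise ratio from the scanned slide images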
[13] = PSAC antagonists in infected red cells, primary screen, cell-based, P. falciparum Indochina, OD700, 1 h (AID 1154); details: P. falciparum Indochina infected RBC osmotic lysis, higher = more signal, called active from +8 up or from −8 down
[14] = PSAC antagonists in infected red cells, primary screen, cell-based, P. falciparum Indochina, OD700, 2 h (AID 1155);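 also: lysis reports solute entry through the parasite surface anion channel PSAC; channel blockers reduce lysis of infected cells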; details: P. falciparum Indochina infected erythrocytes, osmotic lysis OD700; higher = more signal, called active from +8 up or from −8 down
[15] = osmotic lysis modulators in infected erythrocytes, primary screen, PSAC antagonist project, cell-based, P. falciparum Indochina, OD700, 3 h (AID 1156); details: higher = more signal, called active from +8 up or from −8 down
[16] = PSAC antagonists in infected red cells, primary screen, cell-based, P. falciparum Indochina, OD700, 18 h (AID 1157); details: P. falciparum Indochina infected erythrocytes, osmotic lysis OD700, 18 h; higher = more signal, called active from +8 up or from −8 down
[17] = modulators of S6 phosphorylation in cells, primary screen, cell-based, A549, cytoblot, luminescence, serum-stimulated (AID 1158); details: A549 phospho-S6 cytoblot, 5 h, higher = more signal;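 also: serum-stimulated A549 lung adenocarcinoma cells; signal is phosphorylated S6 detected by cytoblot immunostaining with HRP secondary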
[18] = target: NADPH oxidase 2 (Homo sapiens) (UniProt P04839); experiment: NOX2-dependent H2O2 signal modulators, primary screen, NOX inhibitor project, cell-based, HEK293-NOX2, PMA-stimulated, Amplex Red fluorescence (AID 1159); details: 45 min, higher = more signal, called active from +8 up or from −8 down; also: test concentration not given here
Chain of NADPH oxidase 2 (Homo sapiens) (P04839 whole entry, looked up): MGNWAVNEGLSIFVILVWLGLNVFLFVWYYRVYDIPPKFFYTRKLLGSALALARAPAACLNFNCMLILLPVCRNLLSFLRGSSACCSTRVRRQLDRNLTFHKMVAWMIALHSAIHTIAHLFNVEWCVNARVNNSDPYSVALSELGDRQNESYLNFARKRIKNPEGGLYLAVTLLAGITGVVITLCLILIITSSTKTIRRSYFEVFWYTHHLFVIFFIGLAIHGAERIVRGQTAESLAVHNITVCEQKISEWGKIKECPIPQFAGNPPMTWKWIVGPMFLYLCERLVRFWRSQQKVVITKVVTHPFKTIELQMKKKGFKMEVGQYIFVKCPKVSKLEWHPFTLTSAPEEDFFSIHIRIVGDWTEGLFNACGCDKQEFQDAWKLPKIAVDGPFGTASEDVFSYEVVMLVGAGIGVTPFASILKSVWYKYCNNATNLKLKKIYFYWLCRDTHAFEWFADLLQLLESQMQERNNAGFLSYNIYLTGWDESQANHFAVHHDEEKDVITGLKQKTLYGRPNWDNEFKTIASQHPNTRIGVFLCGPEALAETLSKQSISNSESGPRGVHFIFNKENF

[19] = target: NADPH oxidase 4 (Homo sapiens) (UniProt Q9NPH5); experiment: NOX4-dependent H2O2 signal modulators, primary screen, NOX inhibitor project, cell-based, HEK293-NOX4, tetracycline-induced, Amplex Red fluorescence (AID 1160); details: 45 min, higher = more signal, called active from +8 up or from −8 down
Chain of NADPH oxidase 4 (Homo sapiens) (Q9NPH5 whole entry, looked up): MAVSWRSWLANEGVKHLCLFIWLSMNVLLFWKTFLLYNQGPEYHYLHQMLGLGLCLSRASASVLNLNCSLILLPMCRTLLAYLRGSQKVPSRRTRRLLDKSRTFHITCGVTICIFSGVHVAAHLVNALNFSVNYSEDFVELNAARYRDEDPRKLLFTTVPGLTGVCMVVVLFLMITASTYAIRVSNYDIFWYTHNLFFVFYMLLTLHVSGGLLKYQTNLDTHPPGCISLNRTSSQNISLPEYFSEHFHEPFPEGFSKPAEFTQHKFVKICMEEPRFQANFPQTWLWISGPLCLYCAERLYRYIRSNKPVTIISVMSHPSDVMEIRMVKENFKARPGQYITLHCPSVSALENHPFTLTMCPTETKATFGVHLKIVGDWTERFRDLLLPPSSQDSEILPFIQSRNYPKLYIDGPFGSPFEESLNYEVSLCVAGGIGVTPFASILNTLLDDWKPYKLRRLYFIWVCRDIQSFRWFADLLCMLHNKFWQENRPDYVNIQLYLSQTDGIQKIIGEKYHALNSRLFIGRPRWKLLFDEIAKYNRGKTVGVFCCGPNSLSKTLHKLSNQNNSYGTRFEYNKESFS

[20] = target: NADPH oxidase 5 (Homo sapiens) (UniProt Q96PH1); experiment: NOX5-dependent H2O2 signal modulators, primary screen, NOX inhibitor project, cell-based, HEK293-NOX5, Amplex Red fluorescence (AID 1161); details: HEK293-NOX5, ionomycin, 45 min, higher = more signal
Chain of NADPH oxidase 5 (Homo sapiens) (Q96PH1 whole entry, looked up): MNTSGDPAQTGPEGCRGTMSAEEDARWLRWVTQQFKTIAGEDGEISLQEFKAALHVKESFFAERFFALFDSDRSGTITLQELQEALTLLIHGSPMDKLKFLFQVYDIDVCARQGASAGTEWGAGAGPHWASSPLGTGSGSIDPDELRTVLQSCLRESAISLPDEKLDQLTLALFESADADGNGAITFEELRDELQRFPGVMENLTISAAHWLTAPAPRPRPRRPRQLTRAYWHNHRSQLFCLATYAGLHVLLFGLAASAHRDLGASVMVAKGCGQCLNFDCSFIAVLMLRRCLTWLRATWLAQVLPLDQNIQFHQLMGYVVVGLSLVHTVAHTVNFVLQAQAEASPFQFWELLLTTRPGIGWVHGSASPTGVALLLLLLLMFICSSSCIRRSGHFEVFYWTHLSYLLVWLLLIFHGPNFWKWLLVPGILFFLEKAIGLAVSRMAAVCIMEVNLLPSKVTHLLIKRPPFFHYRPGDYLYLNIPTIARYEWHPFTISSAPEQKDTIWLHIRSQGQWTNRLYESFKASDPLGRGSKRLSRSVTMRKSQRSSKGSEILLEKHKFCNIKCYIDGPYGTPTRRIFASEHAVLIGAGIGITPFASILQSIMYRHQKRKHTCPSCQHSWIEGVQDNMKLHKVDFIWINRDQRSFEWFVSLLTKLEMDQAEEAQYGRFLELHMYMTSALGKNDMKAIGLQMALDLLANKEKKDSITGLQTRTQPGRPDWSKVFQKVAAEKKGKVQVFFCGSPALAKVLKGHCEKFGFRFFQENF

Compound	composite z-score [1]	z-score [2]	z-score [3]	z-score [4]	z-score [5]	composite z-score [6]	composite z-score [7]	composite z-score (Torsin-1A (Homo sapiens) [8])	composite z-score (Torsin-1A (Homo sapiens) [9])	composite z-score [10]	z-score [11]	composite z-score [12]	z-score [13]	z-score [14]	z-score [15]	z-score [16]	z-score [17]	z-score [18]	z-score [19]	z-score [20]
O=C(NC1CC1)[C@@H]1c2ccccc2C(=O)N(Cc2cc(F)cc(C(F)(F)F)c2)[C@H]1c1ccc(CO)cc1	0.518	-0.335 (inactive)	-0.435 (inactive)	0.001 (inactive)	0.162 (inactive)	-0.685	-0.0468	0.517	0.543	-0.296	-0.857 (inactive)	-0.205	1.88 (inactive)	0.115 (inactive)	0.943 (inactive)	0.0358 (inactive)	-0.185	-0.0603 (inactive)	0.463 (inactive)	0.515
C[N+](C)(C)CCCCCCNC(=O)[C@H]1C[C@H]2C(=O)N[C@@H](Cc3ccccc3)C(=O)N2[C@H]1c1cccc(OCCO)c1	0.385	-0.236 (inactive)	-0.278 (inactive)	-0.252 (inactive)	-0.54 (inactive)	-0.563	0.0176	1.12	1.24	2.08	0.123 (inactive)	0.222	10.3 (active)	1.48 (inactive)	-1.42 (inactive)	0.719 (inactive)	-0.62	1.78 (inactive)	0.576 (inactive)	1.13
Cc1ccc(C2C3C(=O)CC4C(=O)N(c5ccccc5)C(=O)C4C3CN2S(=O)(=O)c2ccc(C)cc2)cc1 (stereo not given)	0.731	-0.966 (inactive)	0.538 (inactive)	-0.826 (inactive)	-0.743 (inactive)	0.525	0.255	0.0484	0.392	0.205	-0.339 (inactive)	0.476	1.7 (inactive)	0.714 (inactive)	1.72 (inactive)	0.438 (inactive)	-0.69	1.28 (inactive)	0.793 (inactive)	-0.9
COc1ccc(C(O)C2C=CC3C(=O)N(C)C(=O)C3N2NC(=O)OC(C)(C)C)c2ccccc12 (stereo not given)	0.364	-0.144 (inactive)	-0.0855 (inactive)	1.58 (inactive)	-0.0415 (inactive)	1.13	-0.137	0.177	0.644	-0.416	-1.17 (inactive)	0.445	1.9 (inactive)	1.09 (inactive)	0.0084 (inactive)	1.2 (inactive)	-1.16	-0.674 (inactive)	-1.92 (inactive)	0.384
[N-]=[N+]=Nc1ccccc1C[C@]1(C(=O)N2CCCCC2)COC(c2ccc(OCCCO)cc2)=N1	0.427	-4.35 (inactive)	1.38 (inactive)	1.01 (inactive)	-0.57 (inactive)	1.22	0.0108	0.552	0.742	-0.385	0.891 (inactive)	0.371	23.1 (active)	9.64 (active)	3.34 (inactive)	1.77 (inactive)	-0.391	-4.46 (inactive)	-0.826 (inactive)	-1.79
COc1ccc(C(=O)Nc2ccc(CN3C(=O)[C@]4(O[C@H](CC(=O)N5CCC[C@H]5CO)[C@@H]([Si](C)(C)c5ccc(OC)cc5)[C@@H]4C)c4ccccc43)cc2)cc1	0.156	-4.81 (inactive)	-0.00818 (inactive)	2.62 (inactive)	0.124 (inactive)	0.111	0.0785	0.585	0.421	2.05	-0.951 (inactive)	0.385	7.69 (inactive)	1.45 (inactive)	-0.749 (inactive)	0.598 (inactive)	0.424	2.62 (inactive)	1.45 (inactive)	4.87
COCCCNC(=O)[C@]1(Cc2ccccc2)N=C(c2ccc(OCCCO)cc2)O[C@@H]1c1ccccc1CN=[N+]=[N-]	0.703	-3.68 (inactive)	-0.0105 (inactive)	-0.09 (inactive)	-1.03 (inactive)	1.31	0.491	0.52	0.82	-0.147	1.41 (inactive)	0.401	27.1 (active)	18.1 (active)	1.44 (inactive)	2.62 (inactive)	2.35	-0.158 (inactive)	1.26 (inactive)	2.44
CCOC(=O)C[C@H]1[C@H](OC(=O)c2ccc(-c3ccccc3)cc2)[C@@H](NC(=O)c2ccccc2)c2cc(OCCCO)ccc2N1C(=O)Cc1ccc(OC)cc1	0.0137	0.0974 (inactive)	-0.962 (inactive)	0.0035 (inactive)	-0.701 (inactive)	-0.238	0.0001	-0.0369	-0.456	0.0151	0.118 (inactive)	-0.0601	1.93 (inactive)	0.442 (inactive)	-0.113 (inactive)	0.41 (inactive)	-0.0916	1.31 (inactive)	-0.847 (inactive)	2.5
